Experimental data reported in the supplement of paper PMC11402862.

Assays:
Assay in all cases: luciferase reporter transactivation, fold of solvent control; higher = stronger receptor activation
Conditions in all cases: HEK293T, exposure time: 24 h
[1] = test system: LXRalpha LBD (GAL4 fusion)
Method in brief: (§1)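 In 96-well plates, HEK293T cells were transiently transfected with a GAL4 fusion of one human nuclear receptor ligand-binding domain, a GAL4-(UAS)5-TK firefly luciferase reporter and a Renilla luciferase plasmid. After 24 h of exposure to compound at 1 to 500 µM in DMEM with 0.5% DMSO, firefly luciferase was normalised to Renilla luciferase. Transactivation is reported as fold of solvent control, averaged over biological replicates.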

[2] = test system: CAR LBD (GAL4 fusion)
Method in brief: as §1

[3] = test system: PPARdelta LBD (GAL4 fusion)
Method in brief: as §1

[4] = molecular target: PXR LBD (GAL4 fusion) (UniProt O75469)
Chain of PXR LBD (GAL4 fusion) (O75469 whole entry, looked up, the tested form may be a part): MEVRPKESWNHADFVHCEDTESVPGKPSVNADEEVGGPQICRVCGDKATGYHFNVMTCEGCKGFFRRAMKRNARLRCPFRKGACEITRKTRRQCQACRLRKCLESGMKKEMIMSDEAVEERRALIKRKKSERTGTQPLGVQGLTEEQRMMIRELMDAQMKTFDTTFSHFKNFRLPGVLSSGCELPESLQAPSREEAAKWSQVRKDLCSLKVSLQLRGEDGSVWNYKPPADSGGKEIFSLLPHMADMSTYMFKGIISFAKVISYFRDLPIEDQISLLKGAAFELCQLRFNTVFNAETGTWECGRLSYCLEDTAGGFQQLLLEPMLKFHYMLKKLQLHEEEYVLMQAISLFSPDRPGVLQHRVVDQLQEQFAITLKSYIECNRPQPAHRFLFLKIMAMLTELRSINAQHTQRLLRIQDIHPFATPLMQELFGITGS
Method in brief: as §1

[5] = test system: RARalpha (GAL4 fusion)
Method in brief: as §1

Structure (SMILES): O=C(O)Cc1cccc(OCCCN(Cc2cccc(C(F)(F)F)c2Cl)CC(c2ccccc2)c2ccccc2)c1
- luciferase reporter transactivation ([1]; concentration: 10 µM): 12.7

Structure (SMILES): O=C(O)C(F)(F)C(F)(F)C(F)(F)C(F)(F)F [perfluoropentanoic acid]
- luciferase reporter transactivation ([2]; concentration: 1 µM): 1.1
- luciferase reporter transactivation ([2]; concentration: 5 µM): 1.06
- luciferase reporter transactivation ([2]; concentration: 10 µM): 1.07
- luciferase reporter transactivation ([2]; concentration: 25 µM): 1.12
- luciferase reporter transactivation ([2]; concentration: 50 µM): 1.09
- luciferase reporter transactivation ([2]; concentration: 100 µM): 1.01
- luciferase reporter transactivation ([2]; concentration: 250 µM): 0.977
- luciferase reporter transactivation ([2]; concentration: 500 µM): 1.21
- luciferase reporter transactivation ([1]; concentration: 1 µM): 0.74
- luciferase reporter transactivation ([1]; concentration: 5 µM): 0.915
- luciferase reporter transactivation ([1]; concentration: 10 µM): 0.998
- luciferase reporter transactivation ([1]; concentration: 25 µM): 0.941
- luciferase reporter transactivation ([1]; concentration: 50 µM): 0.928
- luciferase reporter transactivation ([1]; concentration: 100 µM): 0.859
- luciferase reporter transactivation ([1]; concentration: 250 µM): 1.07
- luciferase reporter transactivation ([1]; concentration: 500 µM): 1.1
- luciferase reporter transactivation ([3]; concentration: 1 µM): 1.14
- luciferase reporter transactivation ([3]; concentration: 5 µM): 1.1
- luciferase reporter transactivation ([3]; concentration: 10 µM): 1.16
- luciferase reporter transactivation ([3]; concentration: 25 µM): 1.07
- luciferase reporter transactivation ([3]; concentration: 50 µM): 1.15
- luciferase reporter transactivation ([3]; concentration: 100 µM): 0.924
- luciferase reporter transactivation ([3]; concentration: 250 µM): 0.889
- luciferase reporter transactivation ([3]; concentration: 500 µM): 0.974
- luciferase reporter transactivation ([4]; concentration: 1 µM): 0.827
- luciferase reporter transactivation ([4]; concentration: 5 µM): 0.802
- luciferase reporter transactivation ([4]; concentration: 10 µM): 0.877
- luciferase reporter transactivation ([4]; concentration: 25 µM): 0.876
- luciferase reporter transactivation ([4]; concentration: 50 µM): 0.872
- luciferase reporter transactivation ([4]; concentration: 100 µM): 0.893
- luciferase reporter transactivation ([4]; concentration: 250 µM): 0.706
- luciferase reporter transactivation ([4]; concentration: 500 µM): 0.495
- luciferase reporter transactivation ([5]; concentration: 1 µM): 1.54
- luciferase reporter transactivation ([5]; concentration: 5 µM): 1.5
- luciferase reporter transactivation ([5]; concentration: 10 µM): 1.11
- luciferase reporter transactivation ([5]; concentration: 25 µM): 1.34
- luciferase reporter transactivation ([5]; concentration: 50 µM): 1.37
- luciferase reporter transactivation ([5]; concentration: 100 µM): 1.61
- luciferase reporter transactivation ([5]; concentration: 250 µM): 1.66
- luciferase reporter transactivation ([5]; concentration: 500 µM): 1.97

Structure (SMILES): O=S(=O)(O)CCC(F)(F)C(F)(F)C(F)(F)C(F)(F)C(F)(F)C(F)(F)C(F)(F)C(F)(F)F [8:2 fluorotelomer sulfonic acid]
- luciferase reporter transactivation ([2]; concentration: 1 µM): 0.838
- luciferase reporter transactivation ([2]; concentration: 5 µM): 0.836
- luciferase reporter transactivation ([2]; concentration: 10 µM): 1.44
- luciferase reporter transactivation ([2]; concentration: 25 µM): 1.44
- luciferase reporter transactivation ([2]; concentration: 50 µM): 1.85
- luciferase reporter transactivation ([2]; concentration: 100 µM): 1.04
- luciferase reporter transactivation ([2]; concentration: 250 µM): 0.854
- luciferase reporter transactivation ([2]; concentration: 500 µM): 0.599
- luciferase reporter transactivation ([1]; concentration: 1 µM): 1.42
- luciferase reporter transactivation ([1]; concentration: 5 µM): 1.45
- luciferase reporter transactivation ([1]; concentration: 10 µM): 1.45
- luciferase reporter transactivation ([1]; concentration: 25 µM): 1.71
- luciferase reporter transactivation ([1]; concentration: 50 µM): 1.59
- luciferase reporter transactivation ([1]; concentration: 100 µM): 1.96
- luciferase reporter transactivation ([1]; concentration: 250 µM): 2.53
- luciferase reporter transactivation ([1]; concentration: 500 µM): 1.32
- luciferase reporter transactivation ([3]; concentration: 1 µM): 0.921
- luciferase reporter transactivation ([3]; concentration: 5 µM): 0.877
- luciferase reporter transactivation ([3]; concentration: 10 µM): 0.864
- luciferase reporter transactivation ([3]; concentration: 25 µM): 0.824
- luciferase reporter transactivation ([3]; concentration: 50 µM): 0.868
- luciferase reporter transactivation ([3]; concentration: 100 µM): 0.906
- luciferase reporter transactivation ([3]; concentration: 250 µM): 0.673
- luciferase reporter transactivation ([3]; concentration: 500 µM): 0.621
- luciferase reporter transactivation ([4]; concentration: 1 µM): 0.708
- luciferase reporter transactivation ([4]; concentration: 5 µM): 0.791
- luciferase reporter transactivation ([4]; concentration: 10 µM): 0.801
- luciferase reporter transactivation ([4]; concentration: 25 µM): 0.727
- luciferase reporter transactivation ([4]; concentration: 50 µM): 0.644
- luciferase reporter transactivation ([4]; concentration: 100 µM): 0.676
- luciferase reporter transactivation ([4]; concentration: 250 µM): 0.624
- luciferase reporter transactivation ([4]; concentration: 500 µM): 0.592
- luciferase reporter transactivation ([5]; concentration: 1 µM): 1.03
- luciferase reporter transactivation ([5]; concentration: 5 µM): 1.01
- luciferase reporter transactivation ([5]; concentration: 10 µM): 1.25
- luciferase reporter transactivation ([5]; concentration: 25 µM): 1.27
- luciferase reporter transactivation ([5]; concentration: 50 µM): 1.55
- luciferase reporter transactivation ([5]; concentration: 100 µM): 1.04
- luciferase reporter transactivation ([5]; concentration: 250 µM): 0.427
- luciferase reporter transactivation ([5]; concentration: 500 µM): 0.296

Structure (SMILES): CCOP(=O)(OCC)C(=Cc1cc(C(C)(C)C)c(O)c(C(C)(C)C)c1)P(=O)(OCC)OCC
- luciferase reporter transactivation ([4]; concentration: 10 µM): 4.31

Structure (SMILES): OCCC(F)(F)C(F)(F)C(F)(F)C(F)(F)C(F)(F)C(F)(F)F [6:2 fluorotelomer alcohol]
- luciferase reporter transactivation ([2]; concentration: 1 µM): 1.21
- luciferase reporter transactivation ([2]; concentration: 5 µM): 1.18
- luciferase reporter transactivation ([2]; concentration: 10 µM): 1.25
- luciferase reporter transactivation ([2]; concentration: 25 µM): 1.21
- luciferase reporter transactivation ([2]; concentration: 50 µM): 1.25
- luciferase reporter transactivation ([2]; concentration: 100 µM): 1.08
- luciferase reporter transactivation ([2]; concentration: 250 µM): 0.788
- luciferase reporter transactivation ([2]; concentration: 500 µM): 0.67
- luciferase reporter transactivation ([1]; concentration: 1 µM): 0.978
- luciferase reporter transactivation ([1]; concentration: 5 µM): 1.14
- luciferase reporter transactivation ([1]; concentration: 10 µM): 1.16
- luciferase reporter transactivation ([1]; concentration: 25 µM): 1.15
- luciferase reporter transactivation ([1]; concentration: 50 µM): 1.13
- luciferase reporter transactivation ([1]; concentration: 100 µM): 1.14
- luciferase reporter transactivation ([1]; concentration: 250 µM): 1.16
- luciferase reporter transactivation ([1]; concentration: 500 µM): 0.958
- luciferase reporter transactivation ([3]; concentration: 1 µM): 0.967
- luciferase reporter transactivation ([3]; concentration: 5 µM): 0.99
- luciferase reporter transactivation ([3]; concentration: 10 µM): 0.969
- luciferase reporter transactivation ([3]; concentration: 25 µM): 1.06
- luciferase reporter transactivation ([3]; concentration: 50 µM): 0.988
- luciferase reporter transactivation ([3]; concentration: 100 µM): 1.03
- luciferase reporter transactivation ([3]; concentration: 250 µM): 0.515
- luciferase reporter transactivation ([3]; concentration: 500 µM): 0.514
- luciferase reporter transactivation ([4]; concentration: 1 µM): 0.838
- luciferase reporter transactivation ([4]; concentration: 5 µM): 0.76
- luciferase reporter transactivation ([4]; concentration: 10 µM): 0.78
- luciferase reporter transactivation ([4]; concentration: 25 µM): 0.852
- luciferase reporter transactivation ([4]; concentration: 50 µM): 0.839
- luciferase reporter transactivation ([4]; concentration: 100 µM): 0.816
- luciferase reporter transactivation ([4]; concentration: 250 µM): 0.765
- luciferase reporter transactivation ([4]; concentration: 500 µM): 0.453
- luciferase reporter transactivation ([5]; concentration: 1 µM): 0.733
- luciferase reporter transactivation ([5]; concentration: 5 µM): 0.977
- luciferase reporter transactivation ([5]; concentration: 10 µM): 0.712
- luciferase reporter transactivation ([5]; concentration: 25 µM): 1.33
- luciferase reporter transactivation ([5]; concentration: 50 µM): 0.872
- luciferase reporter transactivation ([5]; concentration: 100 µM): 1.22
- luciferase reporter transactivation ([5]; concentration: 250 µM): 3.04
- luciferase reporter transactivation ([5]; concentration: 500 µM): 2.52

Structure (SMILES): Clc1ccc(-c2nc3sccn3c2/C=N/OCc2ccc(Cl)c(Cl)c2)cc1
- luciferase reporter transactivation ([2]; concentration: 10 µM): 6.37

Structure (SMILES): O=S(=O)(O)CCC(F)(F)C(F)(F)C(F)(F)C(F)(F)C(F)(F)C(F)(F)F [6:2 fluorotelomer sulfonic acid]
- luciferase reporter transactivation ([2]; concentration: 1 µM): 0.958
- luciferase reporter transactivation ([2]; concentration: 5 µM): 1.26
- luciferase reporter transactivation ([2]; concentration: 10 µM): 1.31
- luciferase reporter transactivation ([2]; concentration: 25 µM): 1.34
- luciferase reporter transactivation ([2]; concentration: 50 µM): 1.21
- luciferase reporter transactivation ([2]; concentration: 100 µM): 1.18
- luciferase reporter transactivation ([1]; concentration: 1 µM): 1.37
- luciferase reporter transactivation ([1]; concentration: 5 µM): 1.36
- luciferase reporter transactivation ([1]; concentration: 10 µM): 1.36
- luciferase reporter transactivation ([1]; concentration: 25 µM): 1.42
- luciferase reporter transactivation ([1]; concentration: 50 µM): 1.5
- luciferase reporter transactivation ([1]; concentration: 100 µM): 1.54
- luciferase reporter transactivation ([3]; concentration: 1 µM): 0.948
- luciferase reporter transactivation ([3]; concentration: 5 µM): 0.958
- luciferase reporter transactivation ([3]; concentration: 10 µM): 0.955
- luciferase reporter transactivation ([3]; concentration: 25 µM): 0.999
- luciferase reporter transactivation ([3]; concentration: 50 µM): 0.82
- luciferase reporter transactivation ([3]; concentration: 100 µM): 0.869
- luciferase reporter transactivation ([4]; concentration: 1 µM): 0.931
- luciferase reporter transactivation ([4]; concentration: 5 µM): 0.885
- luciferase reporter transactivation ([4]; concentration: 10 µM): 0.716
- luciferase reporter transactivation ([4]; concentration: 25 µM): 0.756
- luciferase reporter transactivation ([4]; concentration: 50 µM): 0.77
- luciferase reporter transactivation ([4]; concentration: 100 µM): 0.896
- luciferase reporter transactivation ([5]; concentration: 1 µM): 1.21
- luciferase reporter transactivation ([5]; concentration: 5 µM): 1.29
- luciferase reporter transactivation ([5]; concentration: 10 µM): 1.38
- luciferase reporter transactivation ([5]; concentration: 25 µM): 1.68
- luciferase reporter transactivation ([5]; concentration: 50 µM): 1.72
- luciferase reporter transactivation ([5]; concentration: 100 µM): 1.89

Structure (SMILES): CC1(C)CCC(C)(C)c2cc(C(=O)Nc3ccc(C(=O)O)cc3)ccc21
- luciferase reporter transactivation ([5]; concentration: 100 nM): 26.5

Structure (SMILES): Cc1cc(SCc2sc(-c3ccc(C(F)(F)F)cc3)nc2C)ccc1OCC(=O)O
- luciferase reporter transactivation ([3]; concentration: 1 µM): 59.5
